Records with an inconclusive call do not appear. The source made the active and inactive calls. The call rests on the fitted dose curve; in most records, active means well fitted inhibition curve with a large enough effect; inconclusive means small, poorly fitted or top-dose-only effect; inactive means flat fitted curve, though single readings scatter.
Experiments:
[1] = qHTS profiling for inhibitors of Plasmodium falciparum proliferation (AID 504749);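 on activity, negative = inhibition: 0% = DMSO vehicle and full inhibition = artemisinin control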; on all read-outs here: nearly all actives have a fitted effect of over 60% in size; conditions: P. falciparum in erythrocytes, SYBR Green DNA, 72 h; for activity, negative = inhibition: at 28.7 µM (top of the series)
In short: (§1)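 P. falciparum-infected erythrocytes (0.3% parasitemia, 2.5% hematocrit final) were exposed to compounds for 72 h at 37 C in 5% CO2, then lysed with SYBR Green buffer overnight at room temperature; parasite DNA fluorescence was normalized to artemisinin and DMSO controls.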

3D7 = experiment: as above; conditions: P. falciparum in erythrocytes, SYBR Green DNA, 72 h; series mostly up to 28.7 µM
In short: as §1

7G8 = experiment: as above; conditions: P. falciparum in erythrocytes, SYBR Green DNA, 72 h; series mostly up to 28.7 µM
In short: as §1

AA1029 = experiment: as above; conditions: P. falciparum in erythrocytes, SYBR Green DNA, 72 h; series mostly up to 28.7 µM
In short: as §1

AS120 = experiment: as above; conditions: P. falciparum in erythrocytes, SYBR Green DNA, 72 h; series mostly up to 28.7 µM
In short: as §1

ATS189 = experiment: as above; conditions: P. falciparum in erythrocytes, SYBR Green DNA, 72 h; series mostly up to 28.7 µM
In short: as §1

ATS95 = experiment: as above; conditions: P. falciparum in erythrocytes, SYBR Green DNA, 72 h; series mostly up to 28.7 µM
In short: as §1

C2A = experiment: as above; conditions: P. falciparum in erythrocytes, SYBR Green DNA, 72 h; series mostly up to 28.7 µM
In short: as §1

CP185 = experiment: as above; conditions: P. falciparum in erythrocytes, SYBR Green DNA, 72 h; series mostly up to 28.7 µM
In short: as §1

CP191 = experiment: as above; conditions: P. falciparum in erythrocytes, SYBR Green DNA, 72 h; series mostly up to 28.7 µM
In short: as §1

CP192 = experiment: as above; conditions: P. falciparum in erythrocytes, SYBR Green DNA, 72 h; series mostly up to 28.7 µM
In short: as §1

CP194 = experiment: as above; conditions: P. falciparum in erythrocytes, SYBR Green DNA, 72 h; series mostly up to 28.7 µM
In short: as §1

CP201 = experiment: as above; conditions: P. falciparum in erythrocytes, SYBR Green DNA, 72 h; series mostly up to 28.7 µM
In short: as §1

CP203 = experiment: as above; conditions: P. falciparum in erythrocytes, SYBR Green DNA, 72 h; series mostly up to 28.7 µM
In short: as §1

CP211 = experiment: as above; conditions: P. falciparum in erythrocytes, SYBR Green DNA, 72 h; series mostly up to 28.7 µM
In short: as §1

CP215 = experiment: as above; conditions: P. falciparum in erythrocytes, SYBR Green DNA, 72 h; series mostly up to 28.7 µM
In short: as §1

CP217 = experiment: as above; conditions: P. falciparum in erythrocytes, SYBR Green DNA, 72 h; series mostly up to 28.7 µM
In short: as §1

CP237 = experiment: as above; conditions: P. falciparum in erythrocytes, SYBR Green DNA, 72 h; series mostly up to 28.7 µM
In short: as §1

CP238 = experiment: as above; conditions: P. falciparum in erythrocytes, SYBR Green DNA, 72 h; series mostly up to 28.7 µM
In short: as §1

CP247 = experiment: as above; conditions: P. falciparum in erythrocytes, SYBR Green DNA, 72 h; series mostly up to 28.7 µM
In short: as §1
Potency means the concentration at half of the fitted maximal effect.

CNC(=O)C[C@@H](N)C(=O)N[C@@H](C(=O)N[C@@H]1C(=O)N2[C@@H]1SC(C)(C)[C@@H]2C(=O)O)c1ccc(O)cc1
inactive: activity, negative = inhibition ([1]; parasite line A) 11.3% | activity, negative = inhibition ([1]; parasite line B) 15.8% | Potency (3D7) | Potency (7G8) | Potency (AA1029) | Potency (AS120) | Potency (ATS189) | Potency (ATS95) | Potency (C2A) | Potency (CP185) | Potency (CP191) | Potency (CP192) | Potency (CP194) | Potency (CP201) | Potency (CP203) | Potency (CP211) | Potency (CP215) | Potency (CP217) | Potency (CP237) | Potency (CP238) | Potency (CP247)

CC(=O)Nc1ccc(OC(=O)c2ccccc2O)cc1
inactive: activity, negative = inhibition ([1]; parasite line A) -9.69% | activity, negative = inhibition ([1]; parasite line B) 13.7% | Potency (3D7) | Potency (7G8) | Potency (AA1029) | Potency (AS120) | Potency (ATS189) | Potency (ATS95) | Potency (C2A) | Potency (CP185) | Potency (CP191) | Potency (CP192) | Potency (CP194) | Potency (CP201) | Potency (CP203) | Potency (CP211) | Potency (CP215) | Potency (CP217) | Potency (CP237) | Potency (CP238) | Potency (CP247)

OCCCNc1ccccc1
inactive: activity, negative = inhibition ([1]; parasite line A) 8.17% | activity, negative = inhibition ([1]; parasite line B) 6.74% | Potency (3D7) | Potency (7G8) | Potency (AA1029) | Potency (AS120) | Potency (ATS189) | Potency (ATS95) | Potency (C2A) | Potency (CP185) | Potency (CP191) | Potency (CP192) | Potency (CP194) | Potency (CP201) | Potency (CP203) | Potency (CP211) | Potency (CP215) | Potency (CP217) | Potency (CP237) | Potency (CP238)

c1ccc(-n2cnnn2)cc1
inactive: activity, negative = inhibition ([1]; parasite line A) 4.13% | activity, negative = inhibition ([1]; parasite line B) -7.64% | Potency (3D7) | Potency (7G8) | Potency (AA1029) | Potency (AS120) | Potency (ATS189) | Potency (ATS95) | Potency (C2A) | Potency (CP185) | Potency (CP191) | Potency (CP192) | Potency (CP194) | Potency (CP201) | Potency (CP203) | Potency (CP211) | Potency (CP215) | Potency (CP217) | Potency (CP237) | Potency (CP238) | Potency (CP247)

C=C1C(CCl)(CCl)C2(Cl)C(Cl)C(Cl)C1(Cl)C2(Cl)Cl (centres undefined)
active: Potency ([1]; parasite line A) 2.51 µM | Potency ([1]; parasite line B) 1.26 µM | Potency (3D7) 1.78 µM | Potency (7G8) 0.282 µM | Potency (AA1029) 3.16 µM | Potency (AS120) 2 µM | Potency (ATS189) 3.16 µM | Potency (ATS95) 3.16 µM | Potency (C2A) 3.16 µM | Potency (CP185) 3.16 µM | Potency (CP191) 3.16 µM | Potency (CP192) 5.36 µM | Potency (CP194) 6.75 µM | Potency (CP201) 13.5 µM | Potency (CP203) 3.79 µM | Potency (CP211) 12 µM | Potency (CP215) 3.79 µM | Potency (CP217) 3.16 µM | Potency (CP237) 3.16 µM | Potency (CP238) 3.16 µM | Potency (CP247) 3.16 µM

C=CCOc1ccc(CC(=O)O)cc1Cl
inactive: activity, negative = inhibition ([1]; parasite line A) 8.56% | activity, negative = inhibition ([1]; parasite line B) 1.68% | Potency (3D7) | Potency (7G8) | Potency (AA1029) | Potency (AS120) | Potency (ATS189) | Potency (ATS95) | Potency (C2A) | Potency (CP185) | Potency (CP191) | Potency (CP192) | Potency (CP194) | Potency (CP201) | Potency (CP203) | Potency (CP211) | Potency (CP215) | Potency (CP217) | Potency (CP237) | Potency (CP238) | Potency (CP247)

CCN(CC)CCC(=O)N1c2ccccc2Sc2ccc(C(F)(F)F)cc21
inactive: activity, negative = inhibition ([1]; parasite line A) -4.68% | activity, negative = inhibition ([1]; parasite line B) -16.3% | Potency (3D7) | Potency (AA1029) | Potency (AS120) | Potency (ATS189) | Potency (ATS95) | Potency (C2A) | Potency (CP185) | Potency (CP191) | Potency (CP192) | Potency (CP194) | Potency (CP201) | Potency (CP203) | Potency (CP211) | Potency (CP215) | Potency (CP217) | Potency (CP237) | Potency (CP238)
active: Potency (7G8) 11.2 µM

Nc1ncnc2c1ncn2CCOCP(=O)(O)O
inactive: activity, negative = inhibition ([1]; parasite line A) 14.6% | activity, negative = inhibition ([1]; parasite line B) 5.72% | Potency (3D7) | Potency (7G8) | Potency (AA1029) | Potency (AS120) | Potency (ATS189) | Potency (ATS95) | Potency (C2A) | Potency (CP185) | Potency (CP191) | Potency (CP192) | Potency (CP194) | Potency (CP201) | Potency (CP203) | Potency (CP211) | Potency (CP215) | Potency (CP217) | Potency (CP237) | Potency (CP238) | Potency (CP247)

CCOC(=S)SSC(=S)OCC
inactive: activity, negative = inhibition ([1]; parasite line A) 12.6% | activity, negative = inhibition ([1]; parasite line B) -0.533% | Potency (3D7) | Potency (7G8) | Potency (AA1029) | Potency (AS120) | Potency (ATS189) | Potency (ATS95) | Potency (C2A) | Potency (CP185) | Potency (CP191) | Potency (CP192) | Potency (CP194) | Potency (CP201) | Potency (CP203) | Potency (CP211) | Potency (CP215) | Potency (CP217) | Potency (CP237) | Potency (CP238)

O=C(O)C1=C(CSc2nnnn2CS(=O)(=O)O)CS[C@@H]2[C@H](NC(=O)[C@H](O)c3ccccc3)C(=O)N12
inactive: activity, negative = inhibition ([1]; parasite line A) -7.54% | activity, negative = inhibition ([1]; parasite line B) 1.69% | Potency (3D7) | Potency (7G8) | Potency (AA1029) | Potency (AS120) | Potency (ATS189) | Potency (ATS95) | Potency (C2A) | Potency (CP185) | Potency (CP191) | Potency (CP192) | Potency (CP194) | Potency (CP201) | Potency (CP203) | Potency (CP211) | Potency (CP215) | Potency (CP217) | Potency (CP237) | Potency (CP238) | Potency (CP247)

O=C(NNCS(=O)(=O)O)c1ccncc1
inactive: activity, negative = inhibition ([1]; parasite line A) 13.1% | activity, negative = inhibition ([1]; parasite line B) 6.08% | Potency (3D7) | Potency (7G8) | Potency (AA1029) | Potency (AS120) | Potency (ATS189) | Potency (ATS95) | Potency (C2A) | Potency (CP185) | Potency (CP191) | Potency (CP192) | Potency (CP194) | Potency (CP201) | Potency (CP203) | Potency (CP211) | Potency (CP215) | Potency (CP217) | Potency (CP237) | Potency (CP238) | Potency (CP247)

C[C@]12CC[C@@H]3c4ccc(OC(=O)c5ccccc5)cc4CC[C@H]3[C@@H]1CC[C@@H]2O
active: Potency (3D7) 6.31 µM | Potency (7G8) 11.2 µM | Potency (CP237) 4.47 µM
inactive: activity, negative = inhibition ([1]; parasite line A) -13.9% | activity, negative = inhibition ([1]; parasite line B) 5.42% | Potency (AA1029) | Potency (AS120) | Potency (ATS189) | Potency (ATS95) | Potency (C2A) | Potency (CP185) | Potency (CP191) | Potency (CP192) | Potency (CP194) | Potency (CP201) | Potency (CP203) | Potency (CP211) | Potency (CP215) | Potency (CP217) | Potency (CP238) | Potency (CP247)

Reference: PubChem BioAssay (NCATS)
